UGM FP inh: Mtb UDP-galactopyranose mutase inhibition; purified UGM, fluorescence polarization probe displacement; 0.06% of 320,000 active; inhibition, % at 10 µM; in the data active means inhibition above about 10%, passing the limit was not always enough
Target sequence (P9WIQ1 whole entry, looked up): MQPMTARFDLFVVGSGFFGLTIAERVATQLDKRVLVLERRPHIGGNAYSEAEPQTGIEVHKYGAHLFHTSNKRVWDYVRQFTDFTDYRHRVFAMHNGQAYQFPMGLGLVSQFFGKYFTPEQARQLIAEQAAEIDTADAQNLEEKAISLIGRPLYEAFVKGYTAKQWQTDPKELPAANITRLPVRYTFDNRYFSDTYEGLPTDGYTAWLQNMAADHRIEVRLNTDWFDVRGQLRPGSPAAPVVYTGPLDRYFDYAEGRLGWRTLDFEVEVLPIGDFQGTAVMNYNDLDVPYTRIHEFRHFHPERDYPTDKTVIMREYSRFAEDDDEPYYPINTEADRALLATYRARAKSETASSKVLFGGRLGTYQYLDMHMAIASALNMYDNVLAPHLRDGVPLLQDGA
GDH-TPI counter-1: GDH-TPI coupled enzyme inhibition counter-screen. AID 588335. GDH-TPI coupled enzyme counterscreen, NADH absorbance. inhibition, % at 4.8 µM. 1.2% of 360,000 active; in the data active means inhibition above about 30%;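 further: 0% = DMSO wells and 100% = wells lacking the enzyme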
RecA intein inh: blocks M. tuberculosis RecA intein splicing | inhibition, % (test concentration not listed) | cell-free RecA intein splicing, fluorescence | 0.75% of 290,000 active; in the data active means inhibition above about 30%;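 further: 0% = vehicle wells and 100% = reference inhibitor control wells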
Mtb FBA inh: Mtb fructose-bisphosphate aldolase inhibition | purified M. tuberculosis FBA, fluorescence read-out | inhibition, % at 1 µM | 2.3% of 360,000 active | AID 588726;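 further: 0% = vehicle and 100% = reference inhibitor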
Rv3671c protease: inhibitors of M. tuberculosis serine protease Rv3671c | P9WHR9 | inhibition, % at 5.96 µM | 0.048% of 320,000 active | AID 2606; in the data active means inhibition above about 38%;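 further: extracellular domain of Rv3671c used as enzyme; 0% = enzyme with DMSO and 100% = no enzyme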
Mtb betalactam: beta-lactam sensitization of Mtb H37Rv; AID 434955; 0.27% of 330,000 active; M. tuberculosis H37Rv growth with meropenem, percent inhibition; inhibition, % at 25 µM; call rule not given here;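 further: growth measured after seven days incubation then overnight dye step; 0% = bacteria only wells and 100% = bacteria with antibiotic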
Mtb FBA inh conf: confirmation of M. tuberculosis fructose-bisphosphate aldolase inhibitors; shares compounds with Mtb FBA inh; purified M. tuberculosis FBA, fluorescence read-out; inhibition, % at 1 µM; 78% of 5,600 active; AID 651616;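 further: 0% = vehicle wells and 100% = reference inhibitor wells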
GDH-TPI counter-2: GDH-TPI inhibition counter-screen for FBA inhibitors; AID 652141; inhibition, % at 1 µM; shares compounds with Mtb FBA inh; 81% of 5,600 active; GDH-TPI coupled enzyme counterscreen, fluorescence; in the data active means inhibition above about 10%
Numbers without * were called inactive; x = no result shown; + = active, no number. Rows were chosen to be rich in hits. Some 4% of all compounds tested hit in one or more screens of this group. Unless noted, no stated cut-off is given here; in the data, active means inhibition above about 27%; inactive means the rest.

SMILES	UGM FP inh	GDH-TPI counter-1	RecA intein inh	Mtb FBA inh	Rv3671c protease	Mtb betalactam	Mtb FBA inh conf	GDH-TPI counter-2
OC1c2c(F)cccc2N=C2CCCCCN21 (configuration not stated)	x	12	x	48*	x	x	141*	138*
O=C(C[n+]1cccc(O)c1)NCc1ccc(Cl)cc1	0	20	-2	0	-1	4	x	x
Cc1cc(OCCN2CCOCC2)ccc1Cl	1	1	0	1	2	-5	x	x
Cc1ccc([C@@H]2CC(=O)[C@@H]3CN(S(=O)(=O)c4ccc(C)cc4)[C@H](c4ccccc4F)C[C@@H]3N2S(=O)(=O)c2ccc(C)cc2)cc1	x	x	x	0	x	x	x	x
COc1cccc(CN(CCC(C)C)S(=O)(=O)c2cc(Br)ccc2Br)c1	x	0	x	-2	x	x	x	x
O=C1c2ccccc2NC2(CCCC2)N1NS(=O)(=O)c1ccccc1	-1	8	-5	22	18	-2	x	x
COc1ccc(NC(=O)CN2CCCCCC2)cc1OC	-4	-2	x	1	-6	-1	x	x
O=C1CCCc2c1ccc1ccccc21	x	1	x	10	x	x	x	x
CCOc1ccccc1N1CCN(Cc2cccc(OC)c2OC)CC1	-1	10	-5	-3	2	-3	x	x
CCOC(=O)C1CCN(C(=O)c2cnn3c(C)cc(C)nc23)CC1	1	10	0	35*	-10	-4	76*	55*
Cc1cccc(C2Nc3ccccc3C(=O)N2c2ccccc2)n1 (configuration not stated)	-1	-2	-4	61*	2	12	47*	46*
O=C(CCNS(=O)(=O)c1ccccc1)NNC(=O)c1cccc(Cl)c1	-1	-1	x	2	8	0	x	x
COC(=O)Cc1cc(=O)n2c(nc3ccccc32)[nH]1	1	14	0	65*	2	-5	35*	18*
OC[C@@H]1[C@@H](c2ccccc2)C(c2ccccc2)=NN1c1ccccc1	x	3	x	49*	x	x	120*	91*
CCCCC(=O)N(C)c1c(C)nc2ccc(C(=O)N3CCNC(=O)C3)cn12	x	-7	x	5	x	x	x	x
Cc1c(OC(C)C(=O)NCC2CCC(C(=O)O)CC2)ccc2c3c(c(=O)oc12)CCCC3 (configuration not stated)	-1	16	2	17	-4	2	x	x
CCN(CC)CCN1C(=O)C(=O)/C(=C(/O)c2ccc(S(=O)(=O)N3CCOCC3)cc2)C1c1ccc(C(C)(C)C)cc1 (configuration not stated)	2	19	-3	-1	0	-7	x	x
CC1CCN(c2oc(-c3ccc(F)cc3)nc2C#N)CC1	1	9	4	97*	-6	0	-1	-2
O=C(CCc1ccccc1Cl)NC1CCCN(c2ccc(C(F)(F)F)cn2)C1 (configuration not stated)	1	3	2	3	6	-3	x	x
CCN(CC)CCN(Cc1cc2cc3c(cc2[nH]c1=O)OCO3)C(=S)NCC1CCCO1 (configuration not stated)	2	17	-2	56*	-1	-9	95*	70*
Cc1ccc(Cl)cc1NC(=O)c1cc2ccccc2cc1O	1	-3	-4	7	-4	2	x	x
C=CCn1c(-c2cccs2)nc2ccccc21	0	17	x	63*	-6	18	150*	141*
CCCn1c(=NC(=O)c2c(-c3c(F)cccc3Cl)noc2C)c(C(=O)OCC)cc2c(=O)n3ccccc3nc21	-2	x	-3	x	-11	-4	x	x
O=C(O)CCc1ccc(-c2ccccc2)n1CC1CCCO1 (configuration not stated)	2	-1	-5	37*	1	-2	133*	119*
CNC(=O)/C(C#N)=C/c1c(N2CCN(C)CC2)nc2c(C)cccn2c1=O	2	17	-230	28*	-3	-1	62*	59*
COc1ccc2c(COC(=O)[C@@H]3CCCN3S(=O)(=O)c3ccc(Cl)cc3)cc(=O)oc2c1	x	7	x	51*	x	x	102*	76*

Source: PubChem BioAssay (several laboratories)
